Data taken from PubChem BioAssay (NCATS).
Calls of active or inactive are those of the source. No rule for the calls is given here.

System: HIV-1 nucleocapsid protein NCp7 (binding to TG oligonucleotide)
Test: HIV Nucleocapsid (AID 346);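 also: potency is for inhibitors that block NC binding and lower polarization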
Conditions: HIV-1 NC / fluorescein-TGTGTGTG probe, fluorescence polarization
Summary of the method: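 Fluorescence polarization binding of 100 nM HIV-1 NC to 10 nM fluorescein-labelled TG4xF oligonucleotide. Buffer was Hepes pH 7.5 with 250mM NaCl, 1uM ZnCl2, TCEP and 2-mercaptoethanol. Compounds were incubated 1 hr at room temperature before the read.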
Potency is read from the fitted curve at half-maximal effect.

Compound	Potency
COc1ccc(-n2c(=O)c(-c3ccccc3)nc3cnc(N4CCNCC4)nc32)cc1	> 20 µM (inactive)
CS(=O)(=O)Nc1cccc(-c2ccc3ncnc(N4CCNCC4)c3c2)c1	> 20 µM (inactive)
CN(C)c1ncc2nc(CCc3ccccc3)c(=O)n(CCc3ccccc3)c2n1	> 20 µM (inactive)
COc1ccc2[nH]cc(CCNc3ncncc3-c3c(C)noc3C)c2c1	> 20 µM (inactive)
CN1CCN(c2ncc3nc(-c4cccc(C#N)c4)c(=O)n(Cc4ccc(F)cc4)c3n2)CC1	> 20 µM (inactive)
COc1ccccc1-c1nccc(NC2CCNCC2)n1	> 20 µM (inactive)
COc1cccc(Nc2ncc3nc(-c4cc(F)cc(F)c4)c(=O)n(C[C@H]4CCCO4)c3n2)c1	> 20 µM (inactive)
O=C(c1ccco1)N1CCC2(CC1)CN(Cc1cc(C(F)(F)F)cc(C(F)(F)F)c1)C2	> 20 µM (inactive)
COc1cccc(Cn2c(=O)c(-c3cn(C)c4ccccc34)nc3cnc(N4CCOCC4)nc32)c1	> 20 µM (inactive)
O=c1c(CCc2ccccc2)nc2cnc(N3CCOCC3)nc2n1C1CC1	> 20 µM (inactive)
CCNc1ncc2nc(-c3cn(C)c4ccccc34)c(=O)n(C)c2n1	> 20 µM (inactive)
CN(C)c1ccc(-c2cc(NCc3ccccc3)ncn2)cc1	> 20 µM (inactive)
CN(Cc1ccco1)c1ncnc2ccc(-c3ccccc3C(F)(F)F)cc12	> 20 µM (inactive)
O=c1c(-c2ccc(F)cc2)nc2cnc(N3CCOCC3)nc2n1C1CC1	> 20 µM (inactive)
COc1ccccc1CN1CCCC2(CCN(C(=O)c3cccn3C)CC2)C1	> 20 µM (inactive)
CN(C)Cc1ccccc1-c1nc(NCc2cccs2)c2ccccc2n1	> 20 µM (inactive)
Cc1noc(C)c1-c1nccc(NCc2cccs2)n1	> 20 µM (inactive)
COc1ccc(-n2c(=O)c(-c3cccs3)nc3cncnc32)cc1	> 20 µM (inactive)
O=C(c1ccncc1)N1CCC2(CC1)CCN(c1ccc(-c3ccccc3)cc1)CC2	> 20 µM (inactive)
CC(C)NC(=O)N1CCC2(CC1)CCN(C(=O)c1cccc(F)c1)CC2	> 20 µM (inactive)

Compound	Potency
Cn1c(=O)c(CCc2ccccc2)nc2cnc(N3CCOCC3)nc21	> 20 µM (inactive)
COc1ccc(NC(=O)N2CCCC3(CCN(C(=O)c4ccco4)CC3)C2)cc1	> 20 µM (inactive)
Cn1cc(-c2nc3cnc(N4CCOCC4)nc3n(C3CC3)c2=O)c2ccccc21	> 20 µM (inactive)
COc1ccc(-n2c(=O)c(-c3cn(C)c4ccccc34)nc3cnc(N4CCNCC4)nc32)cc1	> 4 µM (inactive)
CNc1ncnc2ccc(-c3ccccc3CN(C)C)cc12	> 20 µM (inactive)
COc1ccc(CNc2ncnc3ccc(-c4ccoc4)cc23)c(OC)c1	> 20 µM (inactive)
CN(Cc1ccco1)c1ncnc2ccc(-c3ccoc3)cc12	> 20 µM (inactive)
CN1CCN(c2ncc3nc(-c4cn(C)c5ccccc45)c(=O)n(CCc4ccccc4)c3n2)CC1	> 4 µM (inactive)
Cc1noc(C)c1-c1cncnc1N(C)Cc1ccco1	> 20 µM (inactive)
Cc1ccccc1-c1cncnc1NC1CCNCC1	> 20 µM (inactive)
COCCn1c(=O)c(-c2ccc(Cl)cc2)nc2cnc(N3CCNCC3)nc21	> 20 µM (inactive)
O=c1c(CCc2ccccc2)nc2cncnc2n1Cc1ccccc1	> 20 µM (inactive)
COc1ccc(C(=O)N2CCC[C@@]3(CCN(c4ccccn4)C3)C2)cc1	> 20 µM (inactive)
COc1ccc(Oc2ncc3nc(-c4ccccc4)c(=O)n(CCC#N)c3n2)cc1	> 20 µM (inactive)
CN1CCN(c2nc(-c3ccoc3)nc3ccccc23)CC1	> 20 µM (inactive)
COc1ccccc1CN1CCCC2(CCN(C(=O)c3cccc(F)c3)CC2)C1	> 20 µM (inactive)
Cc1noc(C)c1C(=O)N1CCC2(CC1)CN(C(=O)Nc1cccc(F)c1)C2	> 20 µM (inactive)
COc1ccccc1CN1CCC2(CC1)CCN(C(=O)c1cccc(F)c1)CC2	> 20 µM (inactive)
COCCn1c(=O)c(-c2ccc(OC)cc2)nc2cnc(Oc3ccc(OC)cc3)nc21	> 20 µM (inactive)
O=C(Nc1ccccc1)N1CCCC2(CCN(C(=O)c3cccc(F)c3)CC2)C1	> 20 µM (inactive)
